Rows were chosen to be rich in hits. Some 19% of all compounds tested hit in one or more screens of this group.
TDP1 inh = qHTS Assay for Inhibitors of Tyrosyl-DNA Phosphodiesterase (TDP1); Potency, µM (titrated, usually from 130 µM), for the others: at the highest dose activity change, negative = inhibition, usual class: inhibitors; recombinant TDP1, AlphaScreen DNA substrate cleavage; AID 485290, 2010; 0.28% of 350,000 active; Tyrosyl-DNA phosphodiesterase 1 (Homo sapiens), Q9NUW8; note: potency is the fitted concentration of half-maximal effect; % is set by controls: 0 for no effect and ±100 for the full control effect; nearly all actives have a fitted effect of over 40% in size
Target sequence (Q9NUW8 whole entry, looked up): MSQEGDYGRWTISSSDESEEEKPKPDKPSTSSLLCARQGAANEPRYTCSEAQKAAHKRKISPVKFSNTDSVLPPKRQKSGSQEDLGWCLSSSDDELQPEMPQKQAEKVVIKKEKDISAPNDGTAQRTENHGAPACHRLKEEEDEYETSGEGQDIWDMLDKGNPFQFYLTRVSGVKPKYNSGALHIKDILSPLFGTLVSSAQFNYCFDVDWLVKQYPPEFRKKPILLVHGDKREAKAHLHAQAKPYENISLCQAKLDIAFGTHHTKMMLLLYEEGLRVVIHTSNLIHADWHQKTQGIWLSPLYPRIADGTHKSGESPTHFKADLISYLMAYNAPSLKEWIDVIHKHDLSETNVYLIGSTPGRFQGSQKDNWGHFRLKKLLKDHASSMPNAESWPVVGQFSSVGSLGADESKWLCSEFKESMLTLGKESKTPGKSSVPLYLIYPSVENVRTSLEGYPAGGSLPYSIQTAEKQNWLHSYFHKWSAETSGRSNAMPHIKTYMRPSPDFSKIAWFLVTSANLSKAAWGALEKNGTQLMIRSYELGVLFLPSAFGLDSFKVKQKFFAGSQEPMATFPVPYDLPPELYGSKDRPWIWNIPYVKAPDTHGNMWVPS
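Recombinant E. coli-expressed Tdp1 (1 nM) preincubated with compound 15 min at RT, then 5'-biotin/3'-phosphotyrosine-FITC DNA substrate (15 nM) added for 5 min. AlphaScreen beads (10 ug/ml) added, 10 min RT; tyrosine-FITC cleavage read as signal loss.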
IL1B secr inh = qHTS for Inhibitors of Inflammasome Signaling: IL-1-beta AlphaLISA Primary Screen; THP-1 LPS/ATP IL-1B secretion, AlphaLISA, 16 h; active compounds read low; activity change, % at 57.5 µM; 4.7% of 360,000 active; AID 743279, 2014; in the data active = activity change below about -50%; inconclusive = mostly about -30% to -49%; note: % is set by controls: 0 for no effect and ±100 for the full control effect
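Secreted IL-1B measured by AlphaLISA bead assay after 16 h compound exposure of THP-1 cells; compounds (final up to 57.5 uM) added 1 h before LPS (250 ng/mL) and ATP (1.25 mM) stimulation; lower signal means less secretion.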
DT40 TDP1 CPT = qHTS for Inhibitors of human tyrosyl-DNA phosphodiesterase 1 (TDP1): qHTS in cells in presence of CPT | chicken DT40 Tdp1-/-;hTDP1 cells + 20 nM CPT, ATP luminescence, 48 h | Potency, µM (doses to about 46.2 µM), for the others: at the highest dose activity change, negative = growth inhibition, hits mostly inhibitors | 12% of 420,000 active; note: potency is the fitted concentration of half-maximal effect; % is set by controls: 0 for no effect and ±100 for the full control effect; nearly all actives have a fitted effect of over 55% in size
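Cell growth measured by CellTiter-Glo luminescence after a minimum 48 h, 37 C compound exposure with 20 nM CPT in Tdp1-knockout DT40 cells stably expressing hTDP1, seeded 400/well; qHTS titration format.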
TGFb SMAD3 inh = qHTS for Inhibitors of TGF-b. HepG2 CAGA-GFP TGF-b/SMAD3 reporter, GFP fluorescence, 18 h; TGF-beta stimulated, 500 pg/mL final. Potency, µM (highest dose often 46.1 µM), for the others: at the top dose activity, negative = inhibition, most hits filed as inhibitors. 1.2% of 410,000 active. AID 588855, 2011; note: potency is the fitted concentration of half-maximal effect; % is set by controls: 0 for no effect and ±100 for the full control effect; nearly all actives have a fitted effect of over 65% in size
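HEPG2 CAGA-GFP, 1000 cells/well; 2 h settle, 37 C; cpd via pin tool; TGF-b 500 pg/mL final; 18 h, 37 C; GFP imaging ex488/em500-530; %Activity normalised to -TGF-b and +DMSO controls; CRC fit, curve class.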
TDP1 cell noCPT = qHTS for Inhibitors of human tyrosyl-DNA phosphodiesterase 1 (TDP1): qHTS in cells in absence of CPT; DT40 Tdp1-/- hTDP1 cells, no CPT, ATP luminescence, 48 h; 15% of 420,000 active; Potency, µM (series often up to 46.2 µM), for the others: at the top dose activity change, negative = growth inhibition, usual class: inhibitors; note: potency is the fitted concentration of half-maximal effect; % is set by controls: 0 for no effect and ±100 for the full control effect; nearly all actives have a fitted effect of over 55% in size
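Chicken DT40 Tdp1-/- cells complemented with human TDP1, screened without camptothecin (DMSO vehicle only), 400 cells/well. Compounds pin-transferred, cells incubated at 37 °C for at least 48 hr. Growth read as ATP-dependent luminescence (CellTiter-Glo, 30 min at RT).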
HepG2 viability = qHTS for Inhibitors of TGF-b: Cytotox Counterscreen; HepG2 CAGA-GFP viability, ATP luminescence, 18 h; Potency, µM (doses to about 46.1 µM), without a hit: at the top dose activity change, negative = cytotoxicity, usual class: cytotoxic; 0.76% of 410,000 active; AID 588856, 2011; note: potency is the fitted concentration of half-maximal effect
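HepG2 CAGA-GFP cells (1000/well, DMEM with 1% FBS) received compound, then TGF-beta at 500 pg/mL final, and were incubated 18 hours at 37 degrees C. Viability was read by CellTiter-Glo luminescence. Media-only wells were set as complete cell-killing and DMSO as no toxicity.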
* marks the source's active call; other numbers are inactive results; i = inactive; ? = inconclusive; nt = not tested or not shown; [ ] = remark or other dose. Unless noted, calls come from the whole dose curve; as a rule, active = well fitted curve in the direction sought with a large enough effect; inconclusive = small, poorly fitted or top-dose-only effect, or another doubt; inactive = no such curve, though single readings can be large; an effect the other way counts as inactive or inconclusive.

SMILES	TDP1 inh	IL1B secr inh	DT40 TDP1 CPT	TGFb SMAD3 inh	TDP1 cell noCPT	HepG2 viability
COc1ccc(C2(O)C(=O)Nc3ccc(C)cc32)cc1 (centres undefined)	nt	25	7%	1%	4%	-20%
O=C(CCS(=O)(=O)c1nc(-c2ccc3c(c2)OCO3)cc(C(F)(F)F)n1)Nc1ccccc1C(F)(F)F	3%	nt	?	?	23µM*	-20%
Cc1ccc(NC(=O)Cn2cc3c(n2)CCCC3)c(Cl)c1	3%	nt	-19%	-13%	?	-2%
CCOCCCNC(=O)C(c1ccc(Cl)cc1)N(Cc1cccs1)C(=O)c1ccc(NC(C)=O)cc1 (centres undefined)	6%	nt	15µM*	-11%	16µM*	-57%
CCC(C(=O)Nc1cccc(Cl)c1C)n1nc(C)c2sc3ccccc3c2c1=O (centres undefined)	3%	nt	?	24%	?	-12%
CCOC(=O)c1cccc(NC(=O)C(C)n2nc(C)c3c(C)n(-c4ccccc4)nc3c2=O)c1 (centres undefined)	3%	nt	?	?	?	-35%
COCCCNC(=O)CCCCn1c(=O)c2ccccc2n(CC(=O)Nc2ccc(C)cc2C)c1=O	-5%	nt	-3%	-16%	0%	0%
CCOC(=O)c1cnc2c(C)cccc2c1Nc1ccc(OC(C)C)cc1	nt	nt	?	-20%	23µM*	-47%
Cc1cc(C)c(OCCCNCc2ccccc2)c(Br)c1	nt	-72*	18µM*	?	23µM*	-120%
Cc1cc(C2=NNC(=NC3CC3)SC2)c(C)n1Cc1ccco1	5%	6	16µM*	?	8.2µM*	-41%
CCS(=O)(=O)c1ncc(Cl)c(C(=O)N2CCN(c3ccc(OC)cc3)CC2)n1	2%	nt	?	nt	4.1µM*	11µM*
N#Cc1nc(Nc2cccc(Cl)c2)c2ncn(C3CCCC3)c2n1	-4%	nt	nt	?	nt	-40%
O=c1cc(-c2ccc(O)c(O)c2)oc2ccc3ccccc3c12	nt	7	?	-18%	15µM*	-5%
Cc1cccc(CS(=O)(=O)Cc2ccc(C(=O)NCc3ccc(Cl)cc3)o2)c1	3%	nt	16µM*	-10%	23µM*	-5%
COc1cccc(C2C(C(N)=O)=C(C)Nc3ncnn32)c1 (centres undefined)	nt	nt	4%	10%	3%	-2%
COc1ccccc1/C=C/C=N/n1c(-c2ccc(Cl)cc2)n[nH]c1=S	8%	12	?	-10%	16µM*	29%
COc1cc(/C=C2\SC(N3CCC(C)CC3)=NC2=O)ccc1O	nt	-56*	-23%	0%	?	-15%
CC(C)Oc1ccc(C(=O)OC(C)C(=O)Nc2nc(-c3cccc([N+](=O)[O-])c3)cs2)cc1 (centres undefined)	-1%	-3	16µM*	6%	26µM*	-3%
CC(C)(C)CC(=O)NC(=S)NCc1ccccc1	-3%	84	?	?	0%	-36%
COc1cccc(C(C)(O)c2nc(-c3cccc(C(C)C)c3)cs2)c1 (centres undefined)	nt	-83*	?	?	23µM*	-64%
NC1=NC[C@H](Cc2ccc(O)cc2)N1CCC12CC3CC(CC(C3)C1)C2	5%	?	8.2µM*	-8%	?	-5%
CC1(C)OC(=O)C=C[C@@]2(C)C1C[C@@H](O)[C@]1(C)C2CC[C@@]2(C)C(c3ccoc3)OC(=O)[C@H]3O[C@]321 (some centres undefined)	7%	nt	-22%[9.04 µM]	nt	?	nt
O=C(Nc1cc(-c2ccccc2)cs1)c1ccco1	-6%[0.505 µM]	-29	?	-19%	15µM*	-25%

Source: PubChem
